The record followed here is PubChem BioAssay (NCI).

Compounds without any hit were thinned out: in the full panel of roughly 83,000, 20% have a hit.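 Interpretation: 100, growth as untreated; towards 0, rising growth inhibition; 0, no net growth; 0 to -100, cell death. Compounds scoring below 10 were considered active.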 The source made the active and inactive calls.

For the first assay, the system named is MDA-MB-231 breast. The assay is described as follows: NCI-60 one-dose screen, 48 h (100 = growth as untreated, 0 = no growth, -100 = all killed). Particulars: 10 µM unless noted.
`O=C1C=CC2(NN=C(c3ccccc3)N2c2cccc(Cl)c2)C(Cl)=C1` (configuration not stated): the growth was 61.6% (inactive).

`Cc1ccc(N=C2CSc3nnc(-c4csc5c4CCCC5)n3N2)cc1`: the growth is 43% (inactive).

As to `Cc1cc(-c2cc(OC(=O)c3ccccc3)ccc2Cl)cc2nnc(Nc3ccc(OCCN4CCCC4)cc3)nc12`, the growth is 70.6% (inactive).

Take `Cc1cc(O)cc(-c2c(-c3ccnc(-c4cccnc4)c3)cnn2C)c1`: the growth was 60.2% (inactive).

For the next assay, the system named is RXF 393 renal. The description is as above. Particulars: 10 µM unless noted.
For the compound `CCOc1cc2ncc(C#N)c(Nc3ccc(F)c(Cl)c3)c2cc1NC(=O)/C=C/CN(C)C`, the growth is -83% (active).

For `CCN(CC)CCNC(=O)c1c(C)[nH]c(/C=C2\C(=O)Nc3ccc(F)cc32)c1C`, the growth is -71.4% (active).

`C[C@@H](Oc1cc(-n2cnc3ccc(CN4CCN(C)CC4)cc32)sc1C(N)=O)c1ccccc1C(F)(F)F`: the growth was 16.5% (inactive).

For `CC(C)=CCc1cc2c(cc1O)C1=C(C(=O)C3=C(NCCS3(=O)=O)C1=O)C(C=C(C)C)O2` (configuration not stated), the growth is 57.2% (inactive).

Regarding `O=C(Cc1ccc(-c2ccc(OCCN3CCOCC3)cc2)cn1)NCc1ccccc1`, the growth is 29.3% (inactive).

With `Cc1nc(NC(=O)N2CCC[C@H]2C(N)=O)sc1-c1ccnc(C(C)(C)C(F)(F)F)c1`, the growth is 25.6% (inactive).

For the compound `Cc1c(Cn2c(C)nc3c(C(=O)O)cc(N4CCOCC4)cc32)cccc1C(F)(F)F`, the growth was 27.3% (inactive).

Turning to `COc1cc2nccc(Oc3ccc(NC(=O)C4(C(=O)Nc5ccc(F)cc5)CC4)cc3)c2cc1OC`, the growth is -25.5% (active).

Turning to `O=c1[nH]ccc2c(S(=O)(=O)N3CCCNCC3)cccc12`, the growth is 57.8% (inactive).

As to `Cc1ccc(NC(=O)c2ccc(CN3CC[C@H](N(C)C)C3)c(C(F)(F)F)c2)cc1Nc1nccc(-c2cncnc2)n1`, the growth is -20.2% (active).

On to `O=C(Nc1cccc(Cl)c1)Nc1ncc(CCNc2ncnc3ccsc23)s1`, for which the growth was -0.457% (active).

As to `Cn1ccnc1C(=O)/C=C/c1ccc(CC(=O)Nc2ccc(Br)cc2)cc1`, the growth is 21% (inactive).

`CNC(=O)c1nn(C)c2c1C(C)(C)Cc1cnc(Nc3ccc(N4CCN(C)CC4)cc3)nc1-2`: the growth was -48.2% (active).

For `COc1cccc2cc(-c3nc(C4CCC(C(=O)O)CC4)n4ncnc(N)c34)[nH]c12` (configuration not stated), the growth is -23.8% (active).

With `CNc1ncc2cc(-c3cc(NC(=O)NCCC(C)(C)C)c(F)cc3C)c(C)nc2n1`, the growth was -23.3% (active).

As to `Cc1cc(C(=O)Nc2cc(Oc3ccc4nc(NC(=O)C5CC5)cn4n3)ccc2C)n(C)n1`, the growth was -15.1% (active).

Regarding `O=C(Cc1ccc(/C=C/C(=O)c2ncc[nH]2)cc1)Nc1ccc(Br)cc1`, the growth is 19.4% (inactive).

As to `CNC(=O)c1cccc2cc(Oc3ccnc4cc(OCC5(N)CC5)c(OC)cc34)ccc12`, the growth was 39.8% (inactive).

For the compound `COc1cnc2c(c1)C(=O)c1c-2n(CCCN2CCC(N)CC2)c(=O)c2cc([N+](=O)[O-])ccc12`, the growth was 64.4% (inactive).

Consider `C=CC(=O)Nc1cc2c(Nc3ccc(F)c(Cl)c3)ncnc2cc1OCCCN1CCOCC1`, for which the growth was -53.1% (active).

`NC(=O)c1c(OCc2c(F)cc(Br)cc2F)nsc1NC(=O)NCCCCN1CCCC1`: the growth was -81.9% (active).

For `CCc1nc2ccc(Cc3ccc(C(=O)NO)cc3)cc2c(=O)n1CCc1ccccc1`, the growth was -66.6% (active).

In the case of `Cc1cc(N(CCNc2ccnc3cc(Cl)ccc23)Cc2ccc3c(c2)OCO3)nc(N2CCN(C)CC2)n1`, the growth was -45.7% (active).

With `Cc1[nH]c(/C=C2\C(=O)Nc3ccc(F)cc32)c(C)c1C(=O)NC[C@H](O)CN1CCOCC1`, the growth was -17.1% (active).

`O=C(Nc1cn[nH]c1-c1nc2ccc(CN3CCOCC3)cc2[nH]1)NC1CC1`: the growth was -56.5% (active).

With `O=C1C=CC2(NN=C(c3ccccc3)N2c2cccc(Cl)c2)C(Cl)=C1` (configuration not stated), the growth was 92.4% (inactive).

As for `Cc1cc(-c2cc(OC(=O)c3ccccc3)ccc2Cl)cc2nnc(Nc3ccc(OCCN4CCCC4)cc3)nc12`, the growth was 59.3% (inactive).

On to `Cc1cc(O)cc(-c2c(-c3ccnc(-c4cccnc4)c3)cnn2C)c1`, for which the growth is 54.4% (inactive).
